Among the data in PubChem BioAssay AID1511 (Johns Hopkins Ion Channel Center, 2009) are activation (rescue from dofetilide block), less the hit threshold values, retold here.

Among all 310,000 compounds or so, about 1,600 (0.52%) were called active. This excerpt belongs to a sample that is enriched for actives. Values without a mark were called inactive.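 How the source made its calls: active means activation above the mean of controls blocked by dofetilide plus 5 SD; inactive means the rest.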

Sequence of Voltage-gated inwardly rectifying potassium channel KCNH2 (Homo sapiens) (Q12809 whole entry, looked up): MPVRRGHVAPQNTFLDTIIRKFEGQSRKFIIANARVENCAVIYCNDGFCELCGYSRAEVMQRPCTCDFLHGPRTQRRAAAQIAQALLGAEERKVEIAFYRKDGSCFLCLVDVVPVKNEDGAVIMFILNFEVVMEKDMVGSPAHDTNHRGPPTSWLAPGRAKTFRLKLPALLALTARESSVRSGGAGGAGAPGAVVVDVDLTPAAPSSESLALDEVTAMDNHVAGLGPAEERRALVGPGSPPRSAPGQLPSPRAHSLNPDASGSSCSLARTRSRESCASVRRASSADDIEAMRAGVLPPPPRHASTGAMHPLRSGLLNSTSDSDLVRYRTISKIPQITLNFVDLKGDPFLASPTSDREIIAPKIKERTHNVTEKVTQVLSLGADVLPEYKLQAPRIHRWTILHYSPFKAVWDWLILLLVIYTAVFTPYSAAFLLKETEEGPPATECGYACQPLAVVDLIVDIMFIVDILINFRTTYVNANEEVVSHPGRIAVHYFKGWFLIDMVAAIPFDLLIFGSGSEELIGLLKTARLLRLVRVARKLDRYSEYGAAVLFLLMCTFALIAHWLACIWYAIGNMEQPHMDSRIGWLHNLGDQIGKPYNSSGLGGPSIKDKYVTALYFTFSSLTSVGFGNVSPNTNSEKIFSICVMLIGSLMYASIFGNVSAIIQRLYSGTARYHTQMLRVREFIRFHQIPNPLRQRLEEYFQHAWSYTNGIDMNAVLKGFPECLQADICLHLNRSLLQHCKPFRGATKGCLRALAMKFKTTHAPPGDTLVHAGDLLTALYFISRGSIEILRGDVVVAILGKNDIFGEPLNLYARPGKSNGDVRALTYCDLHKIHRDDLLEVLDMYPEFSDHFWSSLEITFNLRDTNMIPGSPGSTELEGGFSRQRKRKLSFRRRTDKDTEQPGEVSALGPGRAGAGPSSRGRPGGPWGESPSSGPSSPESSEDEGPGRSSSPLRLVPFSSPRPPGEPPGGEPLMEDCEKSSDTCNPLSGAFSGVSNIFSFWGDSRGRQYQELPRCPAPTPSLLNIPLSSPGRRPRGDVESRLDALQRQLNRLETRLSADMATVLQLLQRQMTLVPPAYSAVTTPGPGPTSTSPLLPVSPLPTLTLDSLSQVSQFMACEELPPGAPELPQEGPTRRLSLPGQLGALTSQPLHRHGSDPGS

This assay addresses Voltage-gated inwardly rectifying potassium channel KCNH2 (Homo sapiens) (UniProt Q12809). Description: hERG rescue from dofetilide block, primary screen, cell-based, CHO-hERG, FluxOR thallium flux, dofetilide IC70 (AID 1511).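 Further: thallium influx through hERG after potassium depolarization seen as dye fluorescence rise.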 Conditions: dofetilide IC70 present, at 10 µM, active compounds read high. For orientation: Block of hERG is tested as a sign of cardiac risk.
Take `CCCCn1c(=S)[nH]c2ccccc2c1=O`: the activation (rescue from dofetilide block), less the hit threshold is 7.08% (active). The value for `CC(=O)N1CCc2cc(Br)cc(S(=O)(=O)CCC(=O)Nc3c(C)n(C)n(-c4ccccc4)c3=O)c21` was -18%; that for `COc1cccc(CNCc2ccc3c(c2)OCO3)c1` was -1.37%.

In the case of `O=C(/C=C/c1cccs1)NCc1cccnc1`, the activation (rescue from dofetilide block), less the hit threshold is -8.68%. In the case of `CCCNC(=O)COc1coc(CN2CCN(Cc3ccccc3)CC2)cc1=O`, the activation (rescue from dofetilide block), less the hit threshold was -2.43%. Regarding `CC1CCCCC1NC(=O)c1cn(C)c2ccc(S(=O)(=O)N3CCOCC3)cc2c1=O` (stereo unspecified), the activation (rescue from dofetilide block), less the hit threshold is -5.24%. Take `CCOc1ccc(CCN2C(=O)c3cccnc3C2=O)cc1OCC`: the activation (rescue from dofetilide block), less the hit threshold is -5.29%.

As for `CCOC(=O)CSC1=N/C(=C/c2ccc(-n3cncn3)cc2)C(=O)N1C(C)=O`, the activation (rescue from dofetilide block), less the hit threshold is -12%.

For the molecule `O=C1CCCC2=C1C(c1ccccc1)n1c(s/c(=C/c3cccc(F)c3)c1=O)=N2` (stereo unspecified), the activation (rescue from dofetilide block), less the hit threshold was 5.71% (active). In the case of `CCc1ccc(NC(=O)C(=O)NNC(=O)c2cccs2)cc1`, the activation (rescue from dofetilide block), less the hit threshold was 46.7% (active). Regarding `O=C(O)CN(Cc1ccco1)S(=O)(=O)c1ccc(F)cc1`, the activation (rescue from dofetilide block), less the hit threshold is -6.3%. The value for `CC1CCN(S(=O)(=O)c2ccc3ncn(CC(=O)N(C)C4CCCCC4)c(=O)c3c2)CC1` was -5.76%.

With `CCCCn1c(=S)[nH]c2ncccc2c1=O`, the activation (rescue from dofetilide block), less the hit threshold was -2.34%. The value for `CCOC(=O)N1CCN(C(=O)c2ccc(CN(c3ccc(C)c(C)c3)S(C)(=O)=O)cc2)CC1` was 4.64% (active); that for `COc1ccc(C(=O)N2CCCN(C)CC2)c(OC)c1` was 0.38%.

For the molecule `CCOC(=O)CCCN1CC(O)=C(c2nc3ccccc3s2)C1=N`, the activation (rescue from dofetilide block), less the hit threshold is -12%. With `C[N+](C)(C)CCNC(=O)c1c(O)c2c([nH]c1=O)CCCC2`, the activation (rescue from dofetilide block), less the hit threshold was 4.89% (active). The value for `O=C(Nc1ccc(OCC(=O)N2CCOCC2)cc1)c1cc(F)c(F)cc1Cl` was -9.32%. The value for `CC(C)(C)c1cc(P(=O)(c2ccccc2)c2ccccc2)ccc1O` was -11.2%; that for `CCOC(=O)c1cc(-c2ccc(Cl)s2)nc2c1c(C)nn2C` was -9.55%; that for `N#CC1=C(N)N(c2ccc(F)cc2)C(=O)C1` was 3.49%. In the case of `Cc1ccc(/C=N/NC(=O)c2cc3ccccc3cc2O)o1`, the activation (rescue from dofetilide block), less the hit threshold was 41.5% (active). For `Cc1ccc(C)c(C(C)NC(=O)C2CCCO2)c1` (stereo unspecified) the value was -6.97%.

As for `CCO[C@H]1OC(C(=O)O)=C[C@@H](C2CCCCC2)[C@@H]1CCCO`, the activation (rescue from dofetilide block), less the hit threshold is -4.25%.

With `CCOc1ccc2nc(/N=C/c3nc(-c4ccccc4)oc3O)sc2c1`, the activation (rescue from dofetilide block), less the hit threshold was 17.1% (active). Take `Cc1cccc(NC(=O)NC(=S)NC(=O)c2ccccc2)c1`: the activation (rescue from dofetilide block), less the hit threshold is -0.76%.

As for `COc1cc(-c2noc(C3CCCN(S(=O)(=O)c4cccc(Cl)c4)C3)n2)cc(OC)c1OC` (stereo unspecified), the activation (rescue from dofetilide block), less the hit threshold was -11.3%. For `Cc1ccc2nc(-c3ccccn3)cc(C(=O)Nc3ccc4c(c3)OCO4)c2c1`, the activation (rescue from dofetilide block), less the hit threshold is -4.32%. As for `COc1ccc(CCNC(=O)C(=O)Nc2ccc3nc4n(c(=O)c3c2)CCCCC4)cc1OC`, the activation (rescue from dofetilide block), less the hit threshold was -11.8%. Turning to `O=C(CN(CC1CCCO1)C(=O)CNS(=O)(=O)c1ccc(F)cc1)NCc1ccco1` (stereo unspecified), the activation (rescue from dofetilide block), less the hit threshold was 4.78% (active). As to `Cc1ccc2c(c1)N(CC(=O)N1CCC(C)CC1)C(=O)c1cccnc1O2`, the activation (rescue from dofetilide block), less the hit threshold is -4.18%.

Consider `CCSc1ccccc1C(=O)NCc1ccc(OC)cc1`, for which the activation (rescue from dofetilide block), less the hit threshold was 0.47%. For `CCCCNC(=O)CCn1c(=S)[nH]c2cc3c(cc2c1=O)OCO3`, the activation (rescue from dofetilide block), less the hit threshold is -6.01%. For the molecule `CC1(OC(=O)C2CCCC2)C(=O)C=C2C=C(c3ccc(C#N)cc3)OC=C2C1=O` (stereo unspecified), the activation (rescue from dofetilide block), less the hit threshold is 7.34% (active). For `Cc1cccc(NC(=O)c2ccc([N+](=O)[O-])o2)c1`, the activation (rescue from dofetilide block), less the hit threshold was -12.5%. As for `CCc1cc2c(=O)c(-c3ccc(F)cc3)c(C(F)(F)F)oc2cc1OCC(=O)O`, the activation (rescue from dofetilide block), less the hit threshold is -11.1%.

`C=CCC1=C/C(=C\c2c(N)n3nc(CC(=O)N4CCOCC4)sc3nc2=O)C=C(OC)C1=O`: the activation (rescue from dofetilide block), less the hit threshold is -8.72%. Take `O=c1c2ccccc2ncn1CCCCOc1ccccc1F`: the activation (rescue from dofetilide block), less the hit threshold was -7.18%.

For the molecule `O=C(/C=C/c1ccco1)NC(=S)N1CCCCC1`, the activation (rescue from dofetilide block), less the hit threshold is -8.68%. Consider `Cc1ccc(NC(=O)Nc2cccnc2)cc1`, for which the activation (rescue from dofetilide block), less the hit threshold was -1.84%. For `O=C(NCc1ccccn1)c1c(O)c2c([nH]c1=O)CCCC2` the value was -0.66%; for `Cc1ccc(S(=O)(=O)Oc2ccc(/C=N/NC(=O)c3c(Cl)cnn3C)cc2)cc1`, -18.1%. As to `Cc1ccc(N(CC(=O)Nc2cc(C)cc(C)c2)S(=O)(=O)c2cccc3nonc23)cc1`, the activation (rescue from dofetilide block), less the hit threshold was 4.86% (active). As to `Cn1cc(S(=O)(=O)N2CCN(c3ccc(F)cc3)CC2)c(=O)n(C)c1=O`, the activation (rescue from dofetilide block), less the hit threshold was -3.11%. Take `O=C(O)CCCCOn1ccnc1`: the activation (rescue from dofetilide block), less the hit threshold is -8.74%.

For `C=CCN1C=C2C(=O)C(C)(OC(=O)CCc3ccccc3)C(=O)C=C2C=C1c1ccc(C#N)cc1` (stereo unspecified), the activation (rescue from dofetilide block), less the hit threshold is -7.84%. On to `O=c1oc2ccccc2cc1-c1cn(-c2ccccc2)c(=S)[nH]1`, for which the activation (rescue from dofetilide block), less the hit threshold was -6.67%. With `CCOc1ccc2nc(N(CCCN(C)C)C(=O)c3ccc(C(=O)c4ccccc4)cc3)sc2c1`, the activation (rescue from dofetilide block), less the hit threshold is -26.7%. Regarding `Cc1nc(-c2ccc(Cl)cc2)sc1C(=O)NN`, the activation (rescue from dofetilide block), less the hit threshold was -10.7%. The value for `C/C(CC(=O)Nc1ccc(Cl)cc1)=N\NC(=O)C(=O)NCCO` was -8.82%. On to `COc1ccc2cc(C(=O)NCC3CCCO3)[nH]c2c1` (stereo unspecified), for which the activation (rescue from dofetilide block), less the hit threshold is -3.17%. For `Cc1cc(C(=O)NCCc2ccc(Cl)cc2)c(C)o1` the value was -9.03%; for `O=P(O)(CP(=O)(c1ccccc1)c1ccccc1)c1ccccc1`, -3.04%; for `CC(C)CCNC(=O)C1CCC(CNc2c(N3CCC(C)CC3)c(=O)c2=O)CC1` (stereo unspecified), -6.27%. For `CCC1(C)Cc2c(sc3[nH]c(=S)n(Cc4ccccc4)c(=O)c23)CO1` (stereo unspecified) the value was 32.2% (active); for `COc1cc(OC)c(NC(=O)C2CCCN2C(=O)OCc2ccccc2)cc1Cl` (stereo unspecified), -14.7%. On to `O=C(NNC(=S)NC1CCCCC1)c1ccccc1Cl`, for which the activation (rescue from dofetilide block), less the hit threshold is -19.3%.

As to `Cc1cc(Cl)ccc1NNC(=O)c1snnc1C`, the activation (rescue from dofetilide block), less the hit threshold is -9.34%. As to `Cc1cccc(-c2nc3ccccc3c(=O)n2NC(=O)Cc2ccc(Cl)cc2)c1`, the activation (rescue from dofetilide block), less the hit threshold was -2.81%. In the case of `O=C1CC(c2cccc(F)c2)C2=C(CCCC2=O)N1` (stereo unspecified), the activation (rescue from dofetilide block), less the hit threshold was -5.36%. Turning to `Cc1nn(-c2cc(Cl)ccc2N)c(=O)c2ccccc12`, the activation (rescue from dofetilide block), less the hit threshold was 7.47% (active). The value for `C=CCNC(=S)NNC(=O)c1cc(Cl)ccc1OC` was -3.41%; that for `Cc1c(C)c2c(OCC(=O)N[C@@H](C(=O)O)c3ccccc3)cc3c(c2oc1=O)CCC(C)(C)O3` was -2.69%. Regarding `Cc1cccc(C)c1NC(=O)CCS(=O)(=O)c1cccc2nsnc12`, the activation (rescue from dofetilide block), less the hit threshold is -5.88%. Consider `COc1ccc2oc(N)c(C=O)c(=O)c2c1`, for which the activation (rescue from dofetilide block), less the hit threshold was -3.18%. With `Brc1ccc(Nc2c3c(nc4ncnn24)CCC3)cc1`, the activation (rescue from dofetilide block), less the hit threshold is -14.2%. The value for `CCCCCC1CCC(c2nnc(SCC(C)=O)o2)CC1` (stereo unspecified) was 5.95% (active).

Turning to `Cc1cc(C)c2c(n1)sc1c(=O)n(-c3ccccc3)c(=O)[nH]c12`, the activation (rescue from dofetilide block), less the hit threshold is -5.76%. With `CCOC(=O)c1c(NC(=S)Nc2ccccc2)sc2c1CCN(C)C2`, the activation (rescue from dofetilide block), less the hit threshold is -15.5%. `O=[N+]([O-])c1ccccc1S(=O)(=O)Nc1cccc2cccnc12`: the activation (rescue from dofetilide block), less the hit threshold was -0.19%. In the case of `CCc1ccc(NC(=O)C(=O)N/N=C(\C)CC(=O)NCCOC)cc1`, the activation (rescue from dofetilide block), less the hit threshold was 6.83% (active). For `COC(=O)[C@H](CC(C)C)NC(=O)N1CCCCC1C` (stereo partly specified) the value was -7.74%. Turning to `CN(c1ccccc1)S(=O)(=O)c1ccc(Cl)c(C(=O)OCC(=O)N2CCOCC2)c1`, the activation (rescue from dofetilide block), less the hit threshold was 4.51%.

For `O=P(O)(CP(=O)(c1ccccc1)c1ccccc1)c1ccccc1O`, the activation (rescue from dofetilide block), less the hit threshold is 6.37% (active). As for `COc1ccc(CNS(=O)(=O)c2cc(-c3cc(C)no3)ccc2C(C)C)cc1`, the activation (rescue from dofetilide block), less the hit threshold was -6.05%. With `COc1nc(NC2CCCCC2)nc(N2CCCCCC2)n1`, the activation (rescue from dofetilide block), less the hit threshold was -7.83%. `O=S(=O)(NCCCc1ccccc1)c1ccc(Br)cc1`: the activation (rescue from dofetilide block), less the hit threshold was -3.29%. For `NS(=O)(=O)c1ccc(CNC(=O)c2ccc(Cl)cc2[N+](=O)[O-])cc1` the value was -2.96%.

As for `Cc1onc(-c2ccc(Cl)cc2)c1-c1ccnn1S(=O)(=O)c1ccc(Cl)cc1`, the activation (rescue from dofetilide block), less the hit threshold is -7.23%. Turning to `O=C(O)c1ccccc1-c1ccccc1C(=O)NCCc1ccccc1`, the activation (rescue from dofetilide block), less the hit threshold is -5.86%. `Cc1cccc(NC(=O)Cc2ccc(Br)cc2)n1`: the activation (rescue from dofetilide block), less the hit threshold was -12.3%.

As for `CN(C)c1nc(=Nc2cccc(Cl)c2)ss1`, the activation (rescue from dofetilide block), less the hit threshold was 40.5% (active).

On to `CCCc1nc2sc3c(c2c(=O)n1NC(=O)CCCl)CCCC3`, for which the activation (rescue from dofetilide block), less the hit threshold was -1.21%. For `CC(=O)Nc1ccc(NC(=O)CSc2nnnn2C2CCCCC2)cc1` the value was -7.91%; for `COCCCn1c(Cc2csc(Nc3cccc(Cl)c3)n2)nnc1SCC(=O)OC1CCCCC1`, -9.88%. The value for `O=C1CCN(CCc2ccccc2)CCN1CCOc1ccccc1` was -5.23%; that for `CN(c1ccccc1)S(=O)(=O)c1cc(C(=O)OCC(=O)N2CCN(C(=O)c3ccco3)CC2)ccc1Cl` was 5.23% (active); that for `CSc1cccc(NC(=O)CN2C(=O)COc3ccc(S(=O)(=O)N4CCOCC4)cc32)c1` was -8.66%.

`Cc1ccc(NNC(=O)c2c(F)cccc2Cl)cc1Cl`: the activation (rescue from dofetilide block), less the hit threshold is -7.77%. Regarding `Fc1ccc2nc(Nc3nc4c(s3)CCCC4)sc2c1`, the activation (rescue from dofetilide block), less the hit threshold is 10.5% (active).

On to `Cc1ccc(S(=O)(=O)c2c[nH]c3ccc(C)cc3c2=O)cc1`, for which the activation (rescue from dofetilide block), less the hit threshold was -9.36%. Turning to `Cc1cc(C)c2c(=O)[nH]c(SCC(=O)Nc3ccc(Br)cc3)nc2n1`, the activation (rescue from dofetilide block), less the hit threshold was -11.1%. For the molecule `C=Cn1cc[n+](CC(=O)c2ccc(OC)c(OC)c2)c1`, the activation (rescue from dofetilide block), less the hit threshold was -13.3%. With `CCN1CCCC1CNC(=O)Cn1cnc2ccc(S(=O)(=O)N3CCC(C)CC3)cc2c1=O` (stereo unspecified), the activation (rescue from dofetilide block), less the hit threshold was 7.23% (active). For `COc1ccc(/C=C2\SC(=N)N(c3ccc(F)cc3)C2=O)cc1` the value was -2.33%; for `COc1ccc(CCNC(=O)NS(=O)(=O)c2ccc(C)cc2)cc1OC`, 0.48%.
